According to PubChem BioAssay AID1159580 (chemical genetic matrix, 2015):
The campaign covered roughly 5,500 compounds. About 2,000 (36%) were called active. Not shown: some 18% with an inconclusive outcome. No stated cut-off is given here; in the data, active means normalized growth mostly below about 0.91 (no sharp cut-off); inconclusive means no clear call, values can overlap the other calls; inactive means mostly above about 0.92. The list shows a part of the results.

Experiment: chemical genetic growth profiling, strain panel (AID 1159580);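 further: tested at 20 µM; growth read once vehicle control cultures reached saturation at 30 °C; 1 = growth at the plate median or of vehicle wells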
Conditions: S. cerevisiae deletion strains, growth OD

Measured: normalized growth

O=C(NC(Cc1cc(=O)[nH]c2ccccc12)C(=O)O)c1ccc(Cl)cc1 (stereo unspecified)
inactive: locus YAL021C, strain ccr4, stronger effect = lower value 1.01 | locus YAL026C, strain drs2, stronger effect = lower value 1 | locus YAL030W, strain snc1, stronger effect = lower value 1 | locus YBL061C, strain skt5, stronger effect = lower value 1 | locus YBR009C, strain hhf1, stronger effect = lower value 1.01 | locus YBR023C, strain chs3, stronger effect = lower value 1.01 | locus YBR171W, strain sec66, stronger effect = lower value 0.992 | locus YBR231C, strain swc5, stronger effect = lower value 0.994 | locus YBR279W, strain paf1, stronger effect = lower value 0.997 | locus YCL011C, strain gbp2, stronger effect = lower value 1 | locus YCL016C, strain dcc1, stronger effect = lower value 0.994 | locus YCL061C, strain MRC1, stronger effect = lower value 0.994 | locus YCL069W, strain vba3, stronger effect = lower value 1 | locus YCR088W, strain abp1, stronger effect = lower value 0.994 | locus YDL005C, strain med2, stronger effect = lower value 1 | locus YDL040C, strain nat1, stronger effect = lower value 1 | locus YDR001C, strain nth1, stronger effect = lower value 0.997 | locus YDR069C, strain doa4, stronger effect = lower value 1 | locus YDR137W, strain rgp1, stronger effect = lower value 0.969 | locus YDR159W, strain sac3, stronger effect = lower value 1.01 | locus YDR195W, strain ref2 0.972 | locus YDR297W, strain sur2, stronger effect = lower value 1.01 | locus YDR334W, strain swr1, stronger effect = lower value 1.02 | locus YDR335W, strain msn5, stronger effect = lower value 1 | locus YDR392W, strain spt3, stronger effect = lower value 1.03 | locus YEL003W, strain gim4, stronger effect = lower value 0.998 | locus YEL037C, strain rad23, stronger effect = lower value 0.982 | locus YEL061C, strain CIN8 (second series), stronger effect = lower value 1 | locus YER015W, strain faa2, stronger effect = lower value 1.01 | locus YER016W, strain bim1, stronger effect = lower value 1 | locus YER111C, strain swi4, stronger effect = lower value 0.999 | locus YER155C, strain BEM2 (second series), stronger effect = lower value 1 | locus YFR010W, strain ubp6, stronger effect = lower value 0.995 | locus YGL167C, strain pmr1, stronger effect = lower value 1.01 | locus YGL173C, strain kem1, stronger effect = lower value 1.01 | locus YGL227W, strain vid30, stronger effect = lower value 1 | locus YGL240W, strain doc1, stronger effect = lower value 0.998 | locus YGL253W, strain hxk2, stronger effect = lower value 1 | locus YHR013C, strain ard1, stronger effect = lower value 1 | locus YHR027C, strain rpn1, stronger effect = lower value 0.996 | locus YHR030C, strain SLT2, stronger effect = lower value 0.993 | locus YHR079C, strain IRE1, stronger effect = lower value 0.99 | locus YHR142W, strain chs7, stronger effect = lower value 0.986 | locus YJL092W, strain hpr5, stronger effect = lower value 0.998 | locus YJL095W, strain BCK1 (second series), stronger effect = lower value 0.997 | locus YJL095W, strain BCK1, stronger effect = lower value 0.988 | locus YJL115W, strain asf1, stronger effect = lower value 1 | locus YJL129C, strain trk1, stronger effect = lower value 1 | locus YJL154C, strain vps35, stronger effect = lower value 1 | locus YJL164C, strain tpk1, stronger effect = lower value 1 | locus YJL166W, strain qcr8, stronger effect = lower value 0.995 | locus YJR066W, strain TOR1, stronger effect = lower value 0.913 | locus YKL160W, strain elf1, stronger effect = lower value 0.998 | locus YKR026C, strain gcn3, stronger effect = lower value 0.994 | locus YKR091W, strain srl3, stronger effect = lower value 1 | locus YLL001W, strain dnm1, stronger effect = lower value 0.997 | locus YLL026W, stronger effect = lower value 1 | locus YLL041C, strain sdh2, stronger effect = lower value 0.997 | locus YLR027C, strain aat2, stronger effect = lower value 0.994 | locus YLR113W, strain HOG1, stronger effect = lower value 0.995 | locus YLR221C, strain rsa3, stronger effect = lower value 0.999 | locus YLR258W, strain gsy2, stronger effect = lower value 1 | locus YLR262C, strain YPT6 (second series), stronger effect = lower value 1 | locus YLR320W, strain mms22, stronger effect = lower value 0.996 | locus YLR342W, strain FKS1, stronger effect = lower value 0.991 | locus YLR357W, strain rsc2, stronger effect = lower value 0.993 | locus YLR370C, strain arc18, stronger effect = lower value 1 | locus YLR384C, strain iki3, stronger effect = lower value 0.998 | locus YML120C, strain ndi1, stronger effect = lower value 1 | locus YMR058W, strain fet3, stronger effect = lower value 1.01 | locus YMR125W, strain sto1, stronger effect = lower value 1.01 | locus YMR129W, stronger effect = lower value 0.983 | locus YMR205C, strain PFK2, stronger effect = lower value 0.997 | locus YMR231W, strain pep5, stronger effect = lower value 1.01 | locus YNL071W, strain lat1, stronger effect = lower value 1.01 | locus YNL183C, strain NPR1, stronger effect = lower value 0.934 | locus YNL209W, strain ssb2, stronger effect = lower value 1 | locus YNL248C, strain rpa49, stronger effect = lower value 0.994 | locus YNL322C, strain KRE1 (second series), stronger effect = lower value 0.992 | locus YNR049C, strain mso1, stronger effect = lower value 0.986 | locus YOR001W, strain rrp6, stronger effect = lower value 0.988 | locus YOR070C, strain gyp1, stronger effect = lower value 1.01 | locus YOR080W, strain dia2, stronger effect = lower value 0.998 | locus YOR083W, strain WHI5, stronger effect = lower value 1 | locus YOR106W, strain vam3, stronger effect = lower value 0.993 | locus YOR231W, strain MKK1, stronger effect = lower value 0.988 | locus YOR265W, strain rbl2, stronger effect = lower value 1 | locus YOR270C, strain vph1, stronger effect = lower value 1.03 | locus YOR290C, strain snf2, stronger effect = lower value 1.01 | locus YPL051W, strain arl3, stronger effect = lower value 1.01 | locus YPL078C, strain atp4, stronger effect = lower value 0.999 | locus YPL106C, strain sse1, stronger effect = lower value 1.01 | locus YPL240C, strain hsp82, stronger effect = lower value 0.982 | locus YPL256C, strain CLN2, stronger effect = lower value 1.01

Brc1c(NC2=NCCN2)ccc2nccnc12
inactive: locus YAL040C, strain CLN3, stronger effect = lower value 1.01 | locus YCL061C, strain MRC1 (second series), stronger effect = lower value 1 | locus YDR363W, strain ESC2, stronger effect = lower value 1 | locus YER002W, strain NOP16, stronger effect = lower value 1.01 | locus YGR229C, strain SMI1, stronger effect = lower value 1.01 | locus YMR307W, strain GAS1, stronger effect = lower value 0.994 | locus YNL175C, strain NOP13, stronger effect = lower value 0.989 | locus YNL197C, strain WHI3, stronger effect = lower value 0.981 | locus YNL224C, strain SQS1, stronger effect = lower value 0.994 | locus YNL322C, strain KRE1, stronger effect = lower value 1 | locus YOR083W, strain WHI5 (second series), stronger effect = lower value 1 | locus YPL241C, strain CIN2, stronger effect = lower value 1
